FLuc inh = Firefly luciferase inhibition profiling of diverse chemical library using quantitative high-throughput screening. Luciferin 4-monooxygenase (Photinus pyralis), P08659. purified P. pyralis luciferase, luminescence, biochemical. Potency, µM (series often up to 115 µM), hits mostly inhibitors. 76,000 compounds, 2.5% hits; also: nearly all actives have a fitted effect of over 65% in size
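Purified 10nM P. pyralis luciferase with 10uM D-luciferin and 10uM ATP in 50mM Tris acetate pH 7.5, 10mM Mg acetate, 0.01% Tween-20, 0.05% BSA. qHTS titration; luminescence read by CCD imager.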
HEK293 tox = Cytotoxic Profiling in HEK 293 Cell Line of Diverse Libraries Using Quantitative High-Throughput Screening | HEK 293 viability, ATP luminescence (CellTiter-Glo), 48-72 h | Potency, µM (series often up to 115 µM), for the others: top-dose activity change, negative = cytotoxicity, most hits filed as inhibitors | 94,000 compounds, 6.6% hits | AID 1345083, 2018; also: nearly all actives have a fitted effect of over 60% in size
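Pintool-delivered compounds were incubated with HEK 293 cells (250 cells/well) at 37 degree Celsius for 48 or 72 hr. ATP-dependent luminescence (CellTiter-Glo) then reported remaining viable cells.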
hNpr1 antagonist = Natriuretic polypeptide receptor (hNpr1) antagonism - Primary qHTS. Atrial natriuretic peptide receptor 1 (Homo sapiens), P16066. HEK293 hNpr1 GloSensor cGMP, ANP-stimulated luminescence. Potency, µM (doses to about 46.3 µM), for the others: at the top dose activity change, negative = inhibition, most hits filed as inhibitors. 76,000 compounds, 1.6% hits; calls by dose curve; also: nearly all actives have a fitted effect of over 60% in size
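Compound pre-incubated 30 min at room temperature on GloSensor-loaded HEK293 cells stably carrying hNpr1 and the pGS-40F cGMP biosensor. Stimulation uses hNppA at 0.1 nM final; luminescence is taken at baseline and 20 min post-agonist.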
GPT2 inhibitor = Primary qHTS assay for inhibitors of Glutamate pyruvate transaminase 2 (GPT2); Recombinant GPT2, coupled pyruvate oxidase/HRP Amplex Red fluorescence; 100,000 compounds, 0.25% hits; Potency, µM (top dose mostly 57.7 µM), without a hit: top-dose activity change, negative = inhibition, most hits filed as inhibitors; AID 1671188, 2021; also: nearly all actives have a fitted effect of over 60% in size
Target sequence (Q8TD30 whole entry, looked up): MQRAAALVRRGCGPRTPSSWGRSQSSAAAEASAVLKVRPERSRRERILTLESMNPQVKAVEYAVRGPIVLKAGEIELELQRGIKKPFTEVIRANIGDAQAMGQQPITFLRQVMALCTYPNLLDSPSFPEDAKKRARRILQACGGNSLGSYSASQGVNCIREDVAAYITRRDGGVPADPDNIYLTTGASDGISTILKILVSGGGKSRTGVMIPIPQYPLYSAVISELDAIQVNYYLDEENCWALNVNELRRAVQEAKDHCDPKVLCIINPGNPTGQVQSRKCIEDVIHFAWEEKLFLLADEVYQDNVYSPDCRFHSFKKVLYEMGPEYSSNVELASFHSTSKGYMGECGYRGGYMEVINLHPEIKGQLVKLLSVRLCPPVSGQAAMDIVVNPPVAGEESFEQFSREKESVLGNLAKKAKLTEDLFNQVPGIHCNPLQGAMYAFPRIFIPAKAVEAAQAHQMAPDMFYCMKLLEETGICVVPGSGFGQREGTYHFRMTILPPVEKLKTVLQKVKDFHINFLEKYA
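Fluorescence read-out: pyruvate from GPT2 turnover coupled to pyruvate oxidase, HRP and Amplex Red (0.2mM ThPP, 0.2U/mL PO and HRP, 50uM Amplex final). Substrates 250uM a-KG, 2mM L-alanine; enzyme 10ng/uL; 30 min RT.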
NIH3T3 tox = Cytotoxic Profiling in NIH 3T3 Cell Line of Diverse Libraries Using Quantitative High-Throughput Screening; NIH 3T3 viability, CellTiter-Glo ATP luminescence, 48-72 h; Potency, µM (titrated, usually from 96.7 µM), for inactives: at the top dose activity change, negative = cytotoxicity, usual class: inhibitors; 94,000 compounds, 4.3% hits; AID 1345082, 2018; also: nearly all actives have a fitted effect of over 55% in size
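Mouse fibroblast NIH 3T3 cells, 400 per well, received compound via pintool and were incubated for 48 or 72 hr prior to CellTiter-Glo ATP luminescence measurement.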
Starred values were filed as active, the others as inactive; i = inactive; ? = inconclusive; . = no result given; [ ] = another dose, or the depositor's remark. This is a sample that favours compounds with a hit; in the whole collection about 10% have one here. Unless noted, calls follow the shape of the dose curve; as a rule, active = well fitted curve in the direction sought with a large enough effect; inconclusive = small, poorly fitted or top-dose-only effect, or another doubt; inactive = no such curve, though single readings can be large; an effect the other way counts as inactive or inconclusive. % is scaled to controls: 0 for no effect and ±100 for the full control effect; potency is read from the fitted curve at half-maximal effect.

SMILES	FLuc inh	HEK293 tox	hNpr1 antagonist	GPT2 inhibitor	NIH3T3 tox
CN(C)CCC(=O)N1Cc2ccccc2CC2(CCCCN2Cc2cccnc2)C1 (configuration not stated)	.	0%	.	3%	3%
O=S(=O)(c1ccccc1)N1CCc2nnc(C3CC3)n2CC1	.	1%	.	-7%	-19%
COCCOC(=O)C1=C(C)N=C2SC=C(CC(=O)NCCc3ccccc3)N2C1c1ccccc1 (configuration not stated)	i	50µM*	-3%	i	?
CCOC(=O)C1CCN(C(=O)Cc2cccn2-c2ccc(F)cc2)CC1	i	?	-18%	i	-9%
O=C(COc1ccc(-c2nnc3n2CCCC3)cc1)Nc1ccc(Cl)cc1	i	-22%	1%	-4%	-5%
COc1cccc(-c2ccc(C(=O)N3CCC(N[S+](=O)([O-])CCC(F)(F)F)CC3)cc2)c1	.	?	.	i	?
CCOc1ccc(C(=O)N2CCC[C@H]2c2nc(-c3ccccc3)no2)cc1	i	-14%	-11%	0%	?
CCOC(=O)c1oc2ccc(S(=O)(=O)NCC3Cn4cccc4C(=O)N3C)cc2c1C (configuration not stated)	i	40µM*	?	5%	-26%
Cc1cc(Cl)ccc1-c1cccc(CN)c1	.	40µM*	.	-10%[88.5 µM]	32µM*
O=C(NC[C@H]1COCc2nc3cc(F)ccc3n21)C1CC1	i	-7%[230 µM]	4%[70.6 µM]	-1%[88.5 µM]	79µM*
O=C(c1ccc(Cl)nc1)N1CCCC(C(=O)N2CCC(c3nc4ncccc4[nH]3)C2)C1 (configuration not stated)	.	3%	.	-1%	-8%
CC(C)C[C@@H]1N[C@H](C(=O)NC2CCCC2)Cc2cn(CC3CC3)c3cccc1c23	i	45µM*	4%[70.6 µM]	-11%[88.5 µM]	35µM*
O=[S+]([O-])(CCC(F)(F)F)N1CCC2(CC1)CC(c1cccc(C(F)(F)F)c1)=NO2	.	-23%	.	.	-20%
CN(C)CCN(C)C(=O)c1ccc2c(c1)NC(C)(CCCCc1ccccc1)CO2 (configuration not stated)	i	100µM*	0%[70.6 µM]	i	32µM*
Cc1cc(C)c(CNC(=O)c2nc(-c3ccc(CN(C)C)cc3)cc3[nH]ccc23)c(=O)[nH]1	?	?	5%[70.6 µM]	i	100µM*
COc1cccc(-c2cccc(C(=O)N3CCN(C(=O)c4ccccc4C)CC3)c2)c1	.	?	.	-5%	?
CCn1cc(S(=O)(=O)N2CCCCC2c2nc(CCOc3ccc(F)cc3)no2)cn1 (configuration not stated)	i	45µM*	-19%	i	?
COc1ccc(N2Cc3c(NCC4CCCCCC4)ncnc3N(C)CC2=O)cc1	i	79µM*	-2%	i	?
Cc1nnc2n1CCC(NC(=O)CCCc1nc3ccccc3s1)CC2 (configuration not stated)	i	-9%	-2%	i	-11%
O=C(N[C@H]1CCN2C(=O)c3cc(-c4cccc(C(F)(F)F)c4)ccc3NC(=O)[C@H]12)c1cnccn1	i	45µM*	-1%	4%	79µM*
COc1cccc(-c2ccc(CN3CCCC(NC(=O)C4CCCC4)C3)cc2)c1 (configuration not stated)	.	20µM*	.	.	35µM*
O=C(Nc1cc(C2CC2)nn1-c1ccccc1)c1cccc(Br)c1	.	?	.	1%	?
O=C1NC2(CCN(CC3CCCCC3)CC2)COc2ccccc21	i	35µM*	4%[70.6 µM]	i	79µM*
